Inconclusive results are not listed. Where a call stands in place of a potency, no number is given. The source made the active and inactive calls. Unless noted, the call rests on the fitted dose curve; in most records, active means well fitted curve in the direction sought with a large enough effect; inconclusive means small, poorly fitted or top-dose-only effect, or another doubt; inactive means no such curve, though single readings can be large; an effect the other way counts as inactive or inconclusive. Residues, ends and D or L forms follow the SMILES beside them. *: point of attachment. Cbz = O=C(OCc1ccccc1)*
Tests used:
[1] = NS1 protein of Zika virus - qHTS assay to identify small molecule inhibitors in human HEK 293 cells (AID 1347053); further: series mostly up to about 46 µM; nearly all actives have a fitted effect of over 55% in size
Procedure, shortened: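 In this cell-based screen, HEK 293 cultures received compound for one hour before Zika MR766 at MOI = 0.5. NS1 was quantified 24 hours later by TR-FRET, normalized to virus-free wells and infected wells.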

[2] = target: T1, Tyrosine-protein phosphatase non-receptor type substrate 1 (Homo sapiens) + Leukocyte surface antigen CD47 (Homo sapiens) (UniProt P78324+Q08722); test: CD47-SIRPalpha protein protein interaction - LANCE assay qHTS validation (AID 1347057; active means well fitted curve in the direction sought with a large enough effect in the signal ratio, with a control signal flat, not every such curve was filed as active; the % refers to the signal ratio; further: series mostly up to about 38 µM)
T1 sequence (P78324 whole entry, looked up, the tested form may be a part): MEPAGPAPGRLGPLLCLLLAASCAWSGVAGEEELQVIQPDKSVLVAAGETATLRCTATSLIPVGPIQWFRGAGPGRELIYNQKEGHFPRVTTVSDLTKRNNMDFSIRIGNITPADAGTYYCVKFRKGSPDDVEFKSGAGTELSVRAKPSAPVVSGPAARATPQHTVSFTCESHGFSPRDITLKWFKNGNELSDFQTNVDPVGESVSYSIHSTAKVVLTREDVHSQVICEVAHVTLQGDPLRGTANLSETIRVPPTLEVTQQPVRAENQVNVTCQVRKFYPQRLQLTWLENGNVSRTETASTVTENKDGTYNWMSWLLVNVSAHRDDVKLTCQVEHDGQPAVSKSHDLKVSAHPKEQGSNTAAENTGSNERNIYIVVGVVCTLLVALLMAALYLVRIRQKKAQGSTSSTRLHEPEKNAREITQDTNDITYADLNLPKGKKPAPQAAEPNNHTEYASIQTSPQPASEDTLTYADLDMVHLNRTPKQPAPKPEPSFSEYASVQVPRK
T1 sequence (Q08722 whole entry, looked up, the tested form may be a part): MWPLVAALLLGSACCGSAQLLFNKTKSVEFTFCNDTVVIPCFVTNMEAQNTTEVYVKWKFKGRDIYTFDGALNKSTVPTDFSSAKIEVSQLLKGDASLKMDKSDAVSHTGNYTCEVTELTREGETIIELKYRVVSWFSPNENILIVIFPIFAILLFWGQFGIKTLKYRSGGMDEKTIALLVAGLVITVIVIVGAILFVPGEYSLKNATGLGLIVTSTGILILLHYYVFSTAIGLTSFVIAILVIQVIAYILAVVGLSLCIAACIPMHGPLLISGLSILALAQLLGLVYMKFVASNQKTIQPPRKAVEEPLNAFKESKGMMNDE
Procedure, shortened: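 Inhibition of soluble CD47/SIRPalpha ectodomain association by titrated compounds, measured as 665/615 nm time-resolved FRET ratio after sequential 30 min room-temperature incubations.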

[3] = target: T1, Tyrosine-protein phosphatase non-receptor type substrate 1 (Homo sapiens) + Leukocyte surface antigen CD47 (Homo sapiens); test: CD47-SIRPalpha protein protein interaction - Alpha assay qHTS validation (AID 1347059);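 further: bead proximity luminescence from CD47 binding SIRPalpha after compound preincubation with SIRPalpha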
Procedure, shortened: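 AlphaScreen signal between CD47-His (12.5 nM) and biotin-SIRPalpha (25 nM) soluble extracellular domains, bead-captured via Ni-NTA and streptavidin. Compounds, in 7-point titrations, met SIRPalpha 30 min before CD47; PBS pH 7.4 with 0.05% IGEPAL.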

[4] = target: Parathyroid hormone/parathyroid hormone-related peptide receptor (Homo sapiens) (UniProt Q03431); test: qHTS for PTHR1 Agonists: Optimization Screen against the NCGC LOPAC library (AID 1347079);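 further: GloSensor cAMP luminescence in HEK-293 GP2 cells expressing human PTHR1 with IBMX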; further: potency means the concentration at half of the fitted maximal effect
Chain of Parathyroid hormone/parathyroid hormone-related peptide receptor (Homo sapiens) (Q03431 whole entry, looked up): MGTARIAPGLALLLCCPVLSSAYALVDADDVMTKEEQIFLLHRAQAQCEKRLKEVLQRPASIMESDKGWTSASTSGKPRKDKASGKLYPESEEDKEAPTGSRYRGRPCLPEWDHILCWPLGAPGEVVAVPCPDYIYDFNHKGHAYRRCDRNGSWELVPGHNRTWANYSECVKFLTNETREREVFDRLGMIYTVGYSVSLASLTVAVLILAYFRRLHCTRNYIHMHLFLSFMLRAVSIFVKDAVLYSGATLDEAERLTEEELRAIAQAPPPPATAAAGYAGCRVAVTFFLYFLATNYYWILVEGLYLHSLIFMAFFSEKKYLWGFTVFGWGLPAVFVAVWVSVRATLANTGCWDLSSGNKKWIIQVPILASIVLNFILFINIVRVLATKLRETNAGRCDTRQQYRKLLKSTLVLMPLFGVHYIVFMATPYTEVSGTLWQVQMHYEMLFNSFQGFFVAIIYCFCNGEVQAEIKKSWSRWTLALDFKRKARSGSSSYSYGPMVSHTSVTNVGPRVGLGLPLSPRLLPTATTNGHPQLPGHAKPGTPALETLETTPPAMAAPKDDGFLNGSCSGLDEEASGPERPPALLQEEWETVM
Procedure, shortened: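 HEK-293 GP2 cells, PTHR1 + GloSensor cAMP; 3000 cells/well, o/n. Luciferin + IBMX 0.5mM each (stock), 1 hr 37C. Cpd titration, 1 hr 37C. Lum after 15 min RT. Ctrl M-PTH(1-15) top 10uM.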

[5] = target: N-terminal Xaa-Pro-Lys N-methyltransferase 1 (Homo sapiens) (UniProt Q9BV86); test: qHTS Assay for Inhibitors of N-terminal methyltransferase 1 (NTMT1): LOPAC validation of the NTMT1 SAHH-coupled ThioGlo3 Assay (AID 1347143);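 further: SAH from peptide methylation measured as thiol fluorescence via SAHH coupling and ThioGlo3; nearly all actives have a fitted effect of over 70% in size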; further: potency means the concentration at half of the fitted maximal effect
Chain of N-terminal Xaa-Pro-Lys N-methyltransferase 1 (Homo sapiens) (Q9BV86 whole entry, looked up): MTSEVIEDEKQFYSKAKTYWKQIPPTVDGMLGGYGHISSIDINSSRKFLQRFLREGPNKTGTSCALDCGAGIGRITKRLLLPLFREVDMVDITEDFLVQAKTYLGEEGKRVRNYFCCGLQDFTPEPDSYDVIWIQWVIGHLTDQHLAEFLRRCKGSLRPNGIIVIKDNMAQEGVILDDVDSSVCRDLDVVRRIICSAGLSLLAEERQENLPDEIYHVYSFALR
Procedure, shortened: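 NTMT1 125nM + cpds (various conc.), 1 min RT; add SAM 100uM/SAHH 10uM/ThioGlo3 15uM (addition mix). SAHH-coupled thiol detection, Ex340/Em450, t0 and 30 min RT; signal normalized to background. LOPAC 1280-cpd pilot.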

[6] = tested on: Zika virus NS2B-NS3 protease (unlinked); test: Optimization of GU AMC qHTS for Zika virus inhibitors: Unlinked NS2B-NS3 protease assay (AID 1347151); further: nearly all actives have a fitted effect of over 80% in size; further: potency means the concentration at half of the fitted maximal effect
Procedure, shortened: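 Noncovalent NS2B hydrophilic domain–NS3 protease complex (25 nM final) in 10 mM Tris-HCl pH 8.0, 0.01% Tween 20; AMC substrate, room temperature 15 min (~20% conversion); fluorescence change normalized, 4-parameter Hill fit.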

[7] = target: T1, Tyrosine-protein phosphatase non-receptor type substrate 1 (Homo sapiens) + Leukocyte surface antigen CD47 (Homo sapiens); test: CD47-SIRPalpha protein protein interaction - HTRF assay qHTS validation (AID 1347058; active means well fitted curve in the direction sought with a large enough effect in the signal ratio, not every such curve was filed as active; the % refers to the signal ratio; further: series mostly up to about 38 µM)
Procedure, shortened: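 Soluble extracellular domains (6His-CD47, Avi-tag-biotinylated SIRPalpha) in PBS pH 7.4 with 0.05% IGEPAL CA-630. Compounds were preincubated 30 min at RT with CD47 and anti-His-Eu, then SIRPalpha and SAV-XL665 were added. TR-FRET 665/615 ratio.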

[8] = tested on: Zika virus NS2B-NS3 protease (unlinked complex); test: Confirmatory screen GU AMC qHTS for Zika virus inhibitors (AID 1347153); further: nearly all actives have a fitted effect of over 70% in size;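 on potency: enzyme at 25 nM with substrate at 10 µM below its Km of 18.3 µM; potency means the concentration at half of the fitted maximal effect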
Procedure, shortened: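 Noncovalent NS2B hydrophilic domain/NS3 protease complex (25 nM) in 10 mM Tris-HCl pH 8.0, 0.01% Tween 20 was preincubated 15 min at room temperature with compounds. Then 10 µM AMC substrate (Km 18.3 µM) was added; fluorescence was read over 15 min and fitted to a 4-parameter Hill equation.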

[9] = tested on: Zika virus NS2B-NS3 protease (linked construct); test: Confirmatory screen NINDS AMC qHTS for Zika virus inhibitors (AID 1347152);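 further: AMC fluorescence gain from cleaved Bz-Nle-KRR-AMC substrate over 15 min; top concentration of the series differs between compounds; nearly all actives have a fitted effect of over 70% in size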
Procedure, shortened: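 Linked NS2B-NS3 protease, 1 nM, in 10 mM Tris-HCl pH 8.0, 0.01% Tween 20; compounds preincubated 15 min at room temperature. Nle-KRR-AMC 10 microM (Km 18.3 µM); 15-min fluorescence change (340/450 nm) fitted to 4-parameter Hill.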

[10] = target: Furin (Homo sapiens) (UniProt P09958); test: Furin counterscreen qHTS for Zika virus inhibitors (AID 1347149); further: nearly all actives have a fitted effect of over 70% in size; further: potency means the concentration at half of the fitted maximal effect
Chain of Furin (Homo sapiens) (P09958 whole entry, looked up): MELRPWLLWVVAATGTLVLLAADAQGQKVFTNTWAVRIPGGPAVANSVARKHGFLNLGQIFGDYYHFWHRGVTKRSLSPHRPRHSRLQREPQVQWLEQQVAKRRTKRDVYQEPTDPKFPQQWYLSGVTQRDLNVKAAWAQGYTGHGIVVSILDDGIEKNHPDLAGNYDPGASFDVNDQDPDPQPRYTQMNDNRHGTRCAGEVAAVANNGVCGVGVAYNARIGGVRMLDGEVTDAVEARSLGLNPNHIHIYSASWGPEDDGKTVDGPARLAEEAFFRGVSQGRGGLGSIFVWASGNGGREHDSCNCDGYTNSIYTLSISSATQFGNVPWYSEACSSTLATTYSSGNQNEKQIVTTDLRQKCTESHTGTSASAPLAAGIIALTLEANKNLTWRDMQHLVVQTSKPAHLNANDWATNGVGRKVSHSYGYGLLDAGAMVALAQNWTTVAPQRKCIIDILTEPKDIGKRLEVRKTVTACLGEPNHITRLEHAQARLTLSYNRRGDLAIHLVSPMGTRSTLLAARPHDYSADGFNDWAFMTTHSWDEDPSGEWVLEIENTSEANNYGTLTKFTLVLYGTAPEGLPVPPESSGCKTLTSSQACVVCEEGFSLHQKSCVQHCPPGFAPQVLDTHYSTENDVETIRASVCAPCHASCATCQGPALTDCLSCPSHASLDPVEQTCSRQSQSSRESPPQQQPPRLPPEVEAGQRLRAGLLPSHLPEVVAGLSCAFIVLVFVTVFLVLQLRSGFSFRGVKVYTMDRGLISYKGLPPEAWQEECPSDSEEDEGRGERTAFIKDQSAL
Procedure, shortened: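 Counterscreen measures cleavage of 2 microM BOC-RVRR-AMC, below its ~15 microM Km, by 5 nM full-length human furin at pH 7.0 after a 15-min compound preincubation. Inhibition derives from the 15-min fluorescence increase at 37C.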

Compound | Potency [1] | Potency [2] | Potency [3] | Potency [4] | Potency [5] | Potency [6] | outcome [7] | Potency [8] | Potency [9] | Potency [10]
c1ccc2nc(C3=NCCN3)ccc2c1 | inactive | inactive | inactive | 26.7 µM (active) | inactive |  |  |  |  | 
Oc1ccc(/C=C/c2ccc(/C=C/c3ccc(O)cc3)c(Br)c2)cc1 | inactive | inactive | inactive | inactive | inactive | inactive |  |  |  | 
CC(C)C[C@H](NC(=O)C1OC1C(=O)O)C(=O)NCCCCN=C(N)N (stereo not given in full) | inactive | inactive | inactive | inactive | inactive |  |  |  |  | 
O=C(O)CCC/C=C\C[C@@H]1[C@@H](/C=C/[C@H](O)C2Cc3ccccc3C2)[C@@H](F)C[C@@H]1O | inactive | inactive | inactive | inactive | inactive |  |  |  |  | 
COc1cc(/C=C(\C#N)C(=O)Nc2nnc(C(F)(F)F)s2)ccc1OCc1ccc(C(F)(F)F)cc1C(F)(F)F | inactive | inactive |  | inactive | 56.2 µM (active) | 2.12 µM (active) | inactive | 15.2 µM (active) |  | 
CN1Cc2sccc2C(c2ccc(O)c(O)c2)C1 (stereo not given) | inactive | inactive | inactive | inactive | 39.8 µM (active) | inactive |  |  |  | 
Nc1ncnc2c1c(-c1ccc(Oc3ccccc3)cc1)cn2C1CCCC1 | inactive | inactive |  | inactive | 79.4 µM (active) |  | inactive |  |  | 
Nc1nc2ccc(Cl)cc2c2nc(-c3ccco3)nn12 | inactive | inactive |  | 6.7 µM (active) | 12.6 µM (active) |  | inactive | inactive | inactive | 
CC(C)[C@H](NC(=O)OCc1ccccc1)C(=O)N[C@H](C=O)Cc1ccccc1 (Cbz-Val-Phe-aldehyde) | inactive | inactive | inactive | inactive | inactive | inactive |  |  |  | 
c1ccc(C(NCc2cccnc2)(c2ccccc2)c2ccccc2)cc1 | inactive | inactive | inactive | inactive | inactive |  |  |  |  | 
Nc1ccc(-c2ccc3ccccc3n2)cc1 | inactive | inactive | inactive | inactive | 39.8 µM (active) | 23.8 µM (active) |  | inactive | inactive | inactive
N#CC(=C(\N)Sc1ccccc1N)/C(C#N)=C(/N)Sc1ccccc1N | inactive | inactive | inactive |  | 56.2 µM (active) |  |  |  |  | 
C=C(C)C1CC=C(C(=O)O)CC1 (stereo not given) | inactive | inactive | inactive | inactive | inactive | inactive |  |  |  | 
CN(C)C(=O)/N=N/C(=O)N(C)C | inactive | inactive | inactive | inactive | 7.08 µM (active) | inactive |  |  |  | 
CNCCc1cnc(CCC(c2ccccc2)c2ccccc2)[nH]1 | inactive | inactive | inactive | inactive |  | inactive |  |  |  | 
O=C(OCCN1CCOCC1)C1(c2ccccc2)CCCCC1 | inactive | inactive | inactive | inactive |  | inactive |  |  |  | 
CN1C2CCC1CC(OC(c1ccccc1)c1ccccc1)C2 (stereo not given) | inactive | inactive | inactive | inactive |  | inactive |  |  |  | 
C[C@H](NC(=O)/C(C#N)=C/c1ccc(O)c(O)c1)c1ccccc1 | inactive | inactive | inactive |  | 25.1 µM (active) |  |  |  |  | 
COc1ccc(-c2ccc(N)[n+](CCCC(=O)O)n2)cc1 | inactive | inactive | inactive |  | inactive | inactive |  |  |  | 
[N-]=[N+]=Nc1ccc(C(=O)CSC[C@H](NC(=O)CC[C@H](N)C(=O)O)C(=O)NCC(=O)O)cc1 | inactive | inactive | inactive | inactive | inactive | 7.52 µM (active) |  |  |  | 
O=c1[nH]ccc2c(O)cccc12 | inactive | inactive | inactive | inactive | 56.2 µM (active) | 29.9 µM (active) |  |  |  | 
CCCCCCCC/C=C\CCCCCCCC(=O)NCCc1ccc(O)c(O)c1 | inactive | inactive | inactive |  | inactive | 7.52 µM (active) |  |  |  | 
Cc1nc2c(OCc3ccccc3)cccn2c1CC#N | inactive | inactive | inactive | inactive | inactive | inactive |  |  |  | 
C=CCn1c(=O)c2c(nc(-c3ccc(S(=O)(=O)O)cc3)n2C)n(C)c1=O | inactive | inactive | inactive | inactive | 15.8 µM (active) | 2.99 µM (active) |  |  |  | 
NCCS(=O)O | inactive | inactive | inactive |  | inactive | inactive |  |  |  | 
N#C/C(=C\c1ccc(O)c(O)c1)C(=O)NCCc1ccccc1 | inactive | inactive | inactive | inactive | 44.7 µM (active) | 2.38 µM (active) |  |  |  | 
O=c1cc(O)cc(/C=C/c2ccc(O)c(O)c2)o1 | inactive | inactive | inactive | inactive | 44.7 µM (active) | 13.4 µM (active) |  |  |  | 
NC[C@@H]1O[C@H](c2ccccc2)Cc2c1ccc(O)c2O | inactive | inactive | inactive | inactive |  | inactive |  |  |  | 
CC[C@H](NC(=O)c1c(C)c(-c2ccccc2)nc2ccccc12)c1ccccc1 | inactive | inactive | inactive | inactive | inactive | inactive |  |  |  | 
CCc1ccc2c(-c3cccc(Cl)c3)nc(=O)n(CC)c2n1 | inactive | inactive | inactive | 2.67 µM (active) |  | 26.7 µM (active) |  | inactive |  | 21.5 µM (active)
